# Compounds with a hit are over-represented: about 1.3% of the library has one in this group of screens.
# GALR2 agonist – activates the human galanin receptor 2; GALR2-expressing cells, agonist activation read-out; activation, % (test concentration not listed); actives 0.48% (n = 140,000); AID 803; in the data active = activation above about 5%, passing the limit was not always enough;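 note: 0% = vehicle buffer wells and 100% = reference agonist at full effect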
# S1P4 antag – antagonists of human S1P4 receptor. S1P4-expressing cells, antagonist mode, reporter read-out. inhibition, % at 4.98 µM. actives 0.26% (n = 220,000); in the data active = inhibition above about 29%;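 note: 0% = wells stimulated with agonist and 100% = vehicle wells without agonist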
# Target sequence (O95977 whole entry, looked up): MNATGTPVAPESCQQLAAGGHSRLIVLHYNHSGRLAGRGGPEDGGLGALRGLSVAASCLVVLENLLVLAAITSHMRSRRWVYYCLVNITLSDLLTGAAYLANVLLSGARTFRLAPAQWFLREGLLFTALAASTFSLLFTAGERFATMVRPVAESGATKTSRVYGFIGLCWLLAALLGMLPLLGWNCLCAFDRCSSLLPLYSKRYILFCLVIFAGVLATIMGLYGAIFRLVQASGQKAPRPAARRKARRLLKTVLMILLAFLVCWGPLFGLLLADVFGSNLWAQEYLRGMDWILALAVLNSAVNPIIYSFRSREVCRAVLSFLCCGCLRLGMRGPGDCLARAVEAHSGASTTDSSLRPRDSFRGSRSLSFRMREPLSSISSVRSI
# S1P3 antag-1 – blocks the human S1P3 receptor; Q99500; CHO S1P3 NFAT-BLA reporter, FRET fluorescence, antagonist mode; inhibition, % at 4.98 µM; actives 0.27% (n = 170,000); AID 485;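 active = inhibition above the plate cutoff, the mean inhibition of test wells on that plate plus 3 SD, cut at about 28% in these data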;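 note: cells challenged with S1P at its EC80 of 0.8 µM; blue over green emission ratio from cleaved BLA substrate after 4 h stimulation; 0% = S1P-stimulated wells and 100% = unstimulated DMSO-only wells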
# S1P4 ag – agonists of human S1P4 receptor. S1P4-expressing cell line, agonist reporter assay. activation, % at 4.98 µM. actives 0.35% (n = 220,000). AID 1509; in the data active = activation above about 11%;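 note: 0% = DMSO vehicle and 100% = reference agonist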
# GALR2 blocker – blocks the human galanin receptor 2; O43603; GALR2-expressing cells, antagonist mode; inhibition, % at 4 µM; actives 0.39% (n = 140,000); AID 828; in the data active = inhibition above about 27%;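 note: cells stimulated with galanin 1-16 at roughly its EC80; 0% = agonist challenge control and 100% = basal control without agonist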
# S1P3 antag-2 – confirmation of human S1P3 receptor antagonists | shares compounds with S1P3 antag-1 | CHO S1P3 NFAT-BLA reporter, FRET, antagonist mode | inhibition, % at 4.98 µM | actives 30% (n = 240) | AID 1429;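 active = inhibition above the hit threshold that was computed for the earlier primary screen, cut at about 30% in these data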;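 note: 0% = S1P-stimulated wells and 100% = unstimulated DMSO-only wells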
# S1P4 antag cf – confirmation of human S1P4 receptor antagonists. S1P4-expressing cell line, antagonist mode, reporter read-out. actives 71% (n = 520). inhibition, % at 4.98 µM. shares compounds with S1P4 antag; in the data active = inhibition above about 30%
# S1P1 antag – human S1P1 antagonism as S1P4 antagonist counter-screen | shares compounds with S1P4 antag | cell-based S1P1 antagonist counterscreen, inhibition | inhibition, % at 4.98 µM | actives 37% (n = 520); in the data active = inhibition above about 40%;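 note: receptor stimulated with S1P near its EC80; 0% = agonist stimulated wells and 100% = vehicle only wells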
# Numbers without * were called inactive; · = not tested or not shown.
SMILES,GALR2 agonist,S1P4 antag,S1P3 antag-1,S1P4 ag,GALR2 blocker,others
COC(=O)C(O)(c1ccc(N(C)C(=O)c2cccs2)cc1)C(F)(F)F (stereo unspecified),·,-8,1,2,·,
COCCNC(=O)c1c(N)n(CCC(C)C)c2nc3ccccc3nc12,16*,8,·,-2,-13,
CC(C)[C@]12O[C@H]1[C@@H]1O[C@]13[C@]1(O[C@H]1C[C@H]1C4=C(CC[C@@]13C)C(=O)OC4)[C@@H]2O,·,107*,105*,-1,·,
O=C(COc1ccc(Cl)cc1)N(c1ccc(Cl)cc1)C1CN2CCC1CC2 (stereo unspecified),·,2,-11,1,·,
COc1ccc(N=Cc2c(O)n(-c3ccc(C)cc3)c(=O)[nH]c2=O)cc1,·,-10,30*,2,·,S1P3 antag-2=-11
COc1ccc(Cc2nccc3cc(OC)c(OC)cc23)cc1OC,0,-18,29*,3,17,S1P3 antag-2=16
NC(=O)c1cn(C2OC(CO)C(O)C2O)c2ncnc(N)c12 (stereo unspecified),-1,72*,23,-6,23,S1P4 antag cf=79*;S1P1 antag=42*
Cc1cc([N+](=O)[O-])c2ccccc2[n+]1[O-],·,79*,-14,-2,·,S1P4 antag cf=114*;S1P1 antag=112*
O=P(Nc1cccnc1)(Oc1ccccc1Cl)Oc1ccccc1Cl,-1,-9,-2,1,-8,
Cc1nn(CCC#N)c2c1P(=S)(N1CCCC1)OC(c1ccc(F)cc1)=N2 (stereo unspecified),-1,5,74*,0,9,
CC(C)OCCCNC(=O)c1c(N)n(Cc2cccs2)c2nc3ccccc3nc12,29*,-27,-10,8,-11,
COc1ccc(-n2c(O)c(C(C)=NCc3ccc4c(c3)OCO4)c(=O)[nH]c2=O)cc1,·,-5,10,0,·,
C[C@H]1CCC/C=C/C2C[C@H](O)CC2[C@H](O)/C=C/C(=O)O1 (stereo partly specified),-1,51*,46*,-1,49*,S1P3 antag-2=16;S1P4 antag cf=97*;S1P1 antag=28
Fc1cccc(CCNCc2ccccn2)c1,-3,-16,·,0,2,
O=C1C2CCCC1C(N1CCCC1)CC2 (stereo unspecified),1,-7,-2,1,-14,
O=[N+]([O-])c1ccc(C2[C@H]3C(c4ccccc4)=NC4(CCCC4)N23)cc1 (stereo partly specified),0,-5,-4,2,-13,
COCCCNC(=O)c1c(N)n(Cc2ccco2)c2nc3ccccc3nc12,·,6,12,2,·,
CC(=O)Cc1c[nH]c2ccccc12,·,2,2,1,·,
COCCCn1c(-c2ccc(OC)cc2)cc(C(=O)NC2CCCCCCC2)c1C,1,-35,-6,1,-2,
CC(C)CCNC(=O)c1c(N)n(Cc2ccc3c(c2)OCO3)c2nc3ccccc3nc12,10,3,·,3,-12,
COc1ccc(Oc2cc(NC(=O)c3nn(C)cc3[N+](=O)[O-])cc([N+](=O)[O-])c2)cc1,5,86*,·,0,-1,S1P4 antag cf=108*;S1P1 antag=0
CC1CC(C)CN(CC(=O)c2ccc(OC(F)F)cc2)C1 (stereo unspecified),0,-10,-15,1,-2,
CC12CN3CC(C)(CN(C1)C3c1cccs1)C2=O (stereo unspecified),·,-9,-11,0,·,
CN1CCN(/N=C/c2c(O)n(Cc3ccc(F)cc3)c(=O)[nH]c2=O)CC1,·,0,2,0,·,
COc1ccc(CC2C(=O)NC(=O)N(c3ccccc3)C2=O)c(OC)c1 (stereo unspecified),-3,-3,74*,-1,7,
CCn1nc(-c2ccccc2)nc2c(=O)n(C)c(=O)nc1-2,4,11,103*,2,95*,
CC(C)CNC(=O)c1c(N)n(Cc2ccco2)c2nc3ccccc3nc12,17*,-5,·,2,-24,
CN1CCN(c2ccc([N+](=O)[O-])c3no[n+]([O-])c23)CC1,·,49*,-2,4,·,S1P4 antag cf=76*;S1P1 antag=-21

# Assay outcomes deposited in PubChem BioAssay by The Scripps Research Institute Molecular Screening Center.
